The full list was thinned out, with hits kept by preference.
ALOX12 inh – Primary qHTS assay for inhibitors of human arachidonate 12S-lipoxygenase (ALOX12): Round 2 | Polyunsaturated fatty acid lipoxygenase ALOX12 (Homo sapiens), P18054 | purified 12hLO, xylenol orange hydroperoxide absorbance | Potency, µM (series often up to 108 µM), inactives show at the highest dose activity change, negative = inhibition, actives largely listed as inhibitors | hit rate 1.1% among 580,000 | AID 1671190, 2021; further: potency means the concentration at half of the fitted maximal effect
Target sequence (P18054 whole entry, looked up): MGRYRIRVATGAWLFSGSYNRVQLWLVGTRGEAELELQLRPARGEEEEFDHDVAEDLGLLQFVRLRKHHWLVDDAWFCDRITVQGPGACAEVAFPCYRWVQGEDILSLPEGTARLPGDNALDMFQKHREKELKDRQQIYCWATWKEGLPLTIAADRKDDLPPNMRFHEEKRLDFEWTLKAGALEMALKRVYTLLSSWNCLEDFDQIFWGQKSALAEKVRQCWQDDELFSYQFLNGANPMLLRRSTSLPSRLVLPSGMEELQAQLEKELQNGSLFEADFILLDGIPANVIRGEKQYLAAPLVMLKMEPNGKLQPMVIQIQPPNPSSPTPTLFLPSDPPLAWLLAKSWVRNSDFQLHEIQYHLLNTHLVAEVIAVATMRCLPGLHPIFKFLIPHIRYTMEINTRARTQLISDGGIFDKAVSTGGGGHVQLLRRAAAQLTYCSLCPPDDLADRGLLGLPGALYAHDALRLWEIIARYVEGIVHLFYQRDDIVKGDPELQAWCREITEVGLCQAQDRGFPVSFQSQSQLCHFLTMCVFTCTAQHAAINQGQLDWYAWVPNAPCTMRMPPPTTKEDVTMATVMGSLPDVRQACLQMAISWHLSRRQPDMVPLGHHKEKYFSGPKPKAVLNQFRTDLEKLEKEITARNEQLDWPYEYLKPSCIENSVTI
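Purified human 12hLO (150 nM final) in 25 mM Hepes, 0.01% Triton X-100, pH 7.0 was preincubated 15 min at room temperature with compound. Then 40 uM arachidonic acid was added, 30 min. Hydroperoxide was read by Fe-XO absorbance ratio 573/405 nm.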
DT40 TDP1 CPT – qHTS for Inhibitors of human tyrosyl-DNA phosphodiesterase 1 (TDP1): qHTS in cells in presence of CPT; chicken DT40 Tdp1-/-;hTDP1 cells + 20 nM CPT, ATP luminescence, 48 h; Potency, µM (doses to about 46.2 µM), for inactives: top-dose activity change, negative = growth inhibition, actives largely listed as inhibitors; hit rate 12% among 420,000; further: potency means the concentration at half of the fitted maximal effect; nearly all actives have a fitted effect of over 55% in size
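Cell growth measured by CellTiter-Glo luminescence after a minimum 48 h, 37 C compound exposure with 20 nM CPT in Tdp1-knockout DT40 cells stably expressing hTDP1, seeded 400/well; qHTS titration format.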
IL1B secr inh – qHTS for Inhibitors of Inflammasome Signaling: IL-1-beta AlphaLISA Primary Screen; THP-1 LPS/ATP IL-1B secretion, AlphaLISA, 16 h; active compounds read low; activity change, % at 57.5 µM; hit rate 4.7% among 360,000; AID 743279, 2014; in the data active means activity change below about -50%; inconclusive means mostly about -30% to -49%
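THP-1 cells pretreated 1 hr with compounds (up to 57.5 uM final), then stimulated with LPS (250 ng/mL final) plus ATP (1.25 mM final); secreted IL-1B measured by AlphaLISA after 16 hr, decreased signal indicating inhibition.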
HT1080NT lethal – qHTS for induction of synthetic lethality in tumor cells producing 2HG: qHTS for the HT-1080-NT fibrosarcoma cell line; HT-1080-NT fibrosarcoma viability, CellTiter-Glo ATP luminescence, 48 h; Potency, µM (top dose mostly 46.1 µM), for inactives: at the top dose activity, negative = less viability, most hits filed as cytotoxic; hit rate 1.6% among 360,000; AID 686970, 2013;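 further: NT is the 2HG producing partner of a matched IDH1 knockdown line; potency means the concentration at half of the fitted maximal effect; 0% = DMSO-treated cells and -100% = media-only wells without cells; nearly all actives have a fitted effect of over 55% in size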
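Viability by CellTiter-Glo luminescence after 48 h compound exposure at 37C of HT-1080-NT cells (750/well, RPMI, 5% FBS). % activity scaled between DMSO wells and medium-only wells, then curve-fitted and categorized by curve class.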
HT1080 IDH1KD tx – qHTS for induction of synthetic lethality in tumor cells producing 2HG: qHTS for the HT-1080-IDH1KD cell line | hit rate 2% among 360,000 | HT-1080 IDH1 knockdown viability, ATP luminescence, 48 h | Potency, µM (doses to about 46.1 µM), for the others: at the highest dose activity, negative = toxicity, hits mostly cytotoxic;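 further: potency means the concentration at half of the fitted maximal effect; 0% = DMSO wells and -100% = cell-free medium wells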
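Using the IDH1-knockdown HT-1080 line run in the same batch and compound series as the NT line, viability after 48 h at 37 °C was determined by CellTiter-Glo luminescence and expressed as % activity.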
DT40 TDP1 no CPT – qHTS for Inhibitors of human tyrosyl-DNA phosphodiesterase 1 (TDP1): qHTS in cells in absence of CPT | DT40 Tdp1-/- hTDP1 cells, no CPT, ATP luminescence, 48 h | Potency, µM (doses to about 46.2 µM), for inactives: at the highest dose activity change, negative = growth inhibition, actives largely listed as inhibitors | hit rate 15% among 420,000 | AID 686978, 2013; further: potency means the concentration at half of the fitted maximal effect; nearly all actives have a fitted effect of over 55% in size
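Growth of hTDP1-complemented DT40 Tdp1-knockout cells is measured by ATP luminescence after at least 48 hr compound exposure at 37 °C, with DMSO substituting for the 20 nM CPT used in the parallel screen.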
An asterisk follows results filed as active; u = inconclusive; x = no result shown; [ ] = another dose, or the depositor's remark. Unless noted, the call rests on the fitted dose curve; in most records, active means well fitted curve in the direction sought with a large enough effect; inconclusive means small, poorly fitted or top-dose-only effect, or another doubt; inactive means no such curve, though single readings can be large; an effect the other way counts as inactive or inconclusive. Unless noted, on the % scale 0 is the no-effect control and ±100 the full control effect.

SMILES | ALOX12 inh | DT40 TDP1 CPT | IL1B secr inh | HT1080NT lethal | HT1080 IDH1KD tx | DT40 TDP1 no CPT
CCOC(=O)c1c(C)c(C(=O)NCc2ccccc2OC)c(C)n1C | 12.6% | u | 4.2 | -18.4% | -28.3% | 12.6µM*
CC1(C(=O)Nc2cccc(Oc3ccccc3)c2)Cc2c(-c3ccccc3)ccnc2O1 (stereo unspecified) | -2.8% | u | -24.8 | u | u | u
Cc1ccc(-c2nc(N)c3c(-c4ccc(C)cc4)nn(C(C)(C)C)c3n2)cc1 | 60.6% | u | -3.3 | 14.7% | 13.7% | -29.7%
Cn1c(=O)n(C)c2cc(NS(=O)(=O)c3ccc(Cl)cc3)c(NCc3ccccc3)cc21 | -28.4% | 10.3µM* | x | x | x | 13µM*
CCc1cccc(C)c1NC(=O)c1cc(S(=O)(=O)NCc2ccccc2Cl)ccc1F | -7.7% | 20.6µM* | x | x | x | 25.9µM*
Cc1cc2nc(-c3cccc(Br)c3)c(CC(C)(C)C)n2c(C)c1Br | -38.9% | u | 15.1 | -27.0% | -22.1% | -44.4%
CN(C)c1ccc(CNC(=O)c2ccc3c(c2)N(C)C(=O)C2CCCCN32)cc1 (stereo unspecified) | -9.6% | 18.4µM* | x | x | x | u
CC(=O)Nc1ccc(C(=O)N2CCCCC2c2cc(C(=O)Nc3ccccc3Cl)no2)cc1 (stereo unspecified) | 11.3% | -17.7% | 0.0 | -13.6% | -4.0% | -1.5%
O=C(O)CSc1nc2ccccc2n1Cc1ccccc1 | u | -5.8% | 4.6 | -0.8% | -7.6% | -18.9%
C=CCN=c1scc(-c2ccccc2)n1/N=C/c1ccccn1 | u | 1.84µM* | u | 18.4µM* | 18.4µM* | 1.3µM*
O=C(NCc1cc(C(F)(F)F)ccc1Cl)c1cccc2c1C(=O)c1ccc(N3CCCCC3)cc1S2(=O)=O | u | u | 58.6 | -18.9% | 0.2% | u
O=C(NN=C1CCCC1)c1[nH]c2ccc(Cl)cc2c1-c1ccccc1 | -17.7% | u | x | u | 11.6µM* | u
COc1ccc([C@H]2/C=C\CN(C(=O)C3CCCC3)[C@@H](C)C(=O)N2Cc2ccc(F)cc2)cc1 | -29.7% | 13µM* | 21.5 | -19.2% | -24.8% | 7.31µM*
CCCC1(C(=O)O)CCCN(S(=O)(=O)c2ccsc2C(=O)O)C1 (stereo unspecified) | 11.9% | x | x | x | x | x
CCCN(CCO)CCCc1ccccc1 | u | 1.5% | -4.1 | 19.9% | 19.7% | -15.2%
Cc1ccc(OCC(=O)Nc2ccc3[nH]ncc3c2)cc1C | 13.6% | x | x | x | x | x
O=C1CN(CC(=O)Nc2cc(Cl)cc(Cl)c2)CCN1 | 1.1% | x | x | x | x | x
COc1ccc(CNC(=O)Cc2csc3nc(-c4ccc(F)cc4)cn23)cc1 | -24.9% | 20.6µM* | x | x | x | u
CC(C(=O)Nc1cccc([N+](=O)[O-])c1)N1CCN(C/C=C/c2ccccc2)CC1 (stereo unspecified) | -25.0% | u | -71.7* | 0.7% | -4.3% | u
CC(C)C(=O)Nc1ccc(F)c(F)c1 | -9.1% | x | x | x | x | x
CCN(C(=O)CN1C(=O)/C(=C/c2ccccc2F)SC1=S)C1CCS(=O)(=O)C1 (stereo unspecified) | 22.8% | u | 16.8 | 0.5% | 11.2% | u
Cc1ccc(C(C)C)cc1OCC(=O)NCc1ccc(Cn2cccn2)cc1 | -0.1% | x | x | x | x | x
CC(C)(C)C(=O)N1CCCC2(COc3ccccc3[S+](=O)([O-])N2)C1 (stereo unspecified) | 4.9%[6.33 µM] | x | x | x | x | x
COc1ccc(-n2nc(C(=O)NCC(=O)N3CCN(C)CC3)c3ccccc3c2=O)cc1 | -9.3% | 5.4% | -14.3 | -2.8% | -5.5% | -10.2%
O=C(/C=C/c1cccs1)Nc1ccc(N2CCOCC2)c(S(=O)(=O)Nc2ccccc2Cl)c1 | -22.5% | u | u | 3.6% | -28.9% | 23.1µM*
SMILES | ALOX12 inh | DT40 TDP1 CPT | IL1B secr inh | HT1080NT lethal | HT1080 IDH1KD tx | DT40 TDP1 no CPT
COc1ccc(S(=O)(=O)Nc2ccc3c(c2)N(C(C)=O)CCC3)cc1 | -2.7% | 18.4µM* | 7.7 | -22.0% | -18.4% | 16.4µM*
O=C(NCc1ccccn1)/C(=N/O)c1ccccc1 | 1.1% | 14.6µM* | 12.3 | 25.4% | 26.3% | 14.6µM*
CN1CCC(CNC(=O)Nc2csc3ccccc23)CC1 | 39.8µM* | -13.1% | 50.6 | -13.9% | -1.5% | -4.5%
Cc1nc(Nc2ccccc2C(F)(F)F)sc1C(=O)N(C)C | u | -2.0% | -51.5* | 5.9% | -8.6% | u
CCc1cccc(C)c1Nc1c(-c2ccc(N3CCOCC3)cc2)nc2ncccn12 | u | 23.1µM* | x | x | x | 23.1µM*
O=S(=O)(Nc1cccc(-c2ccc(N3CCCCC3)nn2)c1)c1ccc(F)cc1F | 0.0% | u | x | x | x | 25.9µM*
O=C(C[C@H]1C/C=C\C[C@H](Cc2ccc(F)cc2)C(=O)O[C@@H](c2ccccc2)CNC1=O)N[C@H](CO)Cc1ccccc1 | -27.5% | u | -8.1 | -20.0% | -3.8% | 10.3µM*
COc1ccc(C(O)c2nc3ccccc3n2C)cc1OC (stereo unspecified) | -10.7% | 9.2µM* | 0.7 | u | -29.1% | 11.6µM*
COc1ccc(OCC(=O)Nc2ccc3c(=O)c4cccc(F)c4oc3c2)cc1 | 37.5% | x | x | x | x | x
O=C(O)c1ccccc1-c1ccc(/C=c2\sc3nc4cc(Br)cnc4n3c2=O)o1 | x | 16.4µM* | -3.4 | 5.4% | -0.8% | 18.4µM*
COc1cccc(-c2cc(C(=O)Nc3ccc(N(C)C(C)=O)cc3)c3cc(Br)ccc3n2)c1 | u | 1.84µM* | -0.9 | -7.1% | -19.6% | 1.84µM*
O=C1c2ccccc2NC(c2ccc(Br)o2)N1O (stereo unspecified) | -19.5% | x | x | x | x | x
N#Cc1cccc(NC(=O)c2cc(C3CCCCN3C(=O)CCCc3ccccc3)on2)c1 (stereo unspecified) | u | 23.1µM* | u | 3.7% | -5.9% | u
O=C(NC(C1CC1)C1CC1)c1cccnc1 | 6.1% | x | x | x | x | x
COc1ccc(NS(=O)(=O)c2c(C(=O)N3CCCCCC3)c(C)n(C)c2C)cc1 | -5.8% | u | u | 0.7% | -8.8% | 3.8%
CCCCC(=O)Nc1ccc(Cl)c2ncccc12 | -39.3% | x | x | x | x | x
Cc1ccc(SCCC(=O)OC(C(=O)NC(N)=O)C(C)C)cc1 (stereo unspecified) | 341.4% | 16.4µM* | 23.3 | 0.0% | 11.4% | 16.4µM*

Bioassay records (PubChem)
